Several values for one entry are separate records, joined by “and”; a condition that tells them apart may be missing. Identical values can stand only once. Results filed as inconclusive are left out. Where a structure was tested more than once in an assay, its records may differ in their call. Activity calls are given as the source filed them. How the source made its calls, unless noted: active means hit-call score of the fitted dose curve at least 0.9, where 1 is the maximum; inconclusive means response in the unintended direction; inactive means score below 0.9.
Tests used:
[1] = tested on: turtle Thyroid Hormone Receptor, alpha (TRa), gene 101949057; assay: ATG_trTRa_XSP2: Attagene TRANS-FACTORIAL Multi-Species (XSP1) HepG2 Assay for turtle Thyroid Hormone Receptor, alpha (TRa) (AID 2283834);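 further: hits raise reporter mRNA over the DMSO baseline so AC50 marks activators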
How it was run: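 Multiplexed TRANS reporter assay; HepG2 carrying NR-Gal4 constructs treated 24 h. mRNA of the GAL4-UAS reporter quantified via labelled RT-PCR fragments on a genetic analyzer, vs DMSO negative control.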

[2] = biological target: zebrafish Thyroid Hormone Receptor beta (TRb), thrb (gene 30607) (UniProt Q9PVE4); assay: ATG_zfTRb_XSP2: Attagene TRANS-FACTORIAL Multi-Species (XSP1) HepG2 Assay for zebrafish Thyroid Hormone Receptor beta (TRb) (AID 2283836);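 on AC50: potency for induction of reporter signal above DMSO so agonist direction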
How it was run: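 Multiplexed trans-activation in HepG2 cells, 24 h treatment, with reporter mRNA read by RT-PCR and capillary electrophoresis. Gain-of-signal against DMSO.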

[3] = biological target: human Thyroid hormone Receptor alpha (TRa), THRA (gene 7067) (UniProt P10827); assay: ATG_hTRa_XSP2: Attagene TRANS-FACTORIAL Multi-Species (XSP2) HepG2 Assay for human Thyroid hormone Receptor alpha (TRa) (AID 2283838)
How it was run: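 Gain-of-signal in reporter mRNA, relative to DMSO, after 24 h dosing of transfected HepG2; quantitation by RT-PCR fragment analysis on capillary electrophoresis.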

[4] = biological target: frog Thyroid hormone Receptor alpha (TRa), thra-a (gene 397942) (UniProt P15204); assay: ATG_frTRa_XSP2: Attagene TRANS-FACTORIAL Multi-Species (XSP2) HepG2 Assay for frog Thyroid hormone Receptor alpha (TRa) (AID 2283839);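 on AC50: AC50 reflects induction of frog TRa-driven reporter mRNA above DMSO baseline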
How it was run: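 Chimeric frog TRα-GAL4 activity in human liver cells measures reporter transcript induction 24 h post-dose. Detection uses RT-PCR, HpaI-digested labelled products and fluorescence capillary electrophoresis; DMSO serves as negative control.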

[5] = biological target: human Thyroid hormone Receptor beta (TRb), THRB (gene 7068) (UniProt P10828); assay: ATG_hTRb_XSP2: Attagene TRANS-FACTORIAL Multi-Species (XSP2) HepG2 Assay for human Thyroid hormone Receptor beta (TRb) (AID 2283840);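 further: actives raise reporter mRNA so potency reflects agonist-like gain of signal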
How it was run: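 Gain-of-signal reporter transcription, referenced to DMSO, was measured in transiently transfected HepG2 after 24 h exposure; labeled RT-PCR products were resolved by capillary electrophoresis. Assay medium included 3 nM 6-alpha-fluorotestosterone and 1.5 nM norgestrel.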

[6] = tested on: Sodium/Iodide Symporter (NIS), SLC5A5 (gene 6528); assay: CPHEA_Stoker_NIS_Inhibition_RAIU: CPHEA's Radioactive Iodide Uptake (RAIU) Assay for Sodium/Iodide Symporter (NIS) Inhibition, Stoker and Laws Labs (AID 2283841)
How it was run: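 HEK293T cells stably expressing human NIS (hNIS-HEK293T-EPA) were exposed to test chemicals at 0.001–100uM (0.5% final DMSO) with 125I at a final 329pM in HBSS/10mM HEPES pH 7.4. After 2 hours at room temperature and ice-cold washes, intracellular 125I was counted as CPM and normalized to DMSO wells.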

[7] = CPHEA_Stoker_NIS_Cytotoxicity: Cytotoxicity Assessment for CPHEA's Radioactive Iodide Uptake (RAIU) Assay for Sodium/Iodide Symporter (NIS) Inhibition, Stoker and Laws Labs (AID 2283897);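 on AC50: active means loss of ATP signal versus DMSO meaning cytotoxicity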
How it was run: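 hNIS-HEK293T-EPA human kidney cells were exposed for 2 hours at room temperature to test chemicals (0.001–100uM, 0.5% final DMSO) in HEPES-buffered HBSS, pH 7.4. Viability was read as ATP content by luciferase bioluminescence, loss of signal versus DMSO.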

[8] = ATG_XTT_Cytotoxicity_XSP2: Cytotoxicity Assessment in the Attagene TRANS-FACTORIAL Multi-Species (XSP2) HepG2 Assay (AID 2283837)
How it was run: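 XTT-based cell number read-out in human HepG2 liver cells carrying transfected reporter units, measured 24 h after chemical dosing. Activity is signal loss versus DMSO baseline.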

[9] = CEETOX_H295R_OHPREG_noMTC: CeeTox H295R High-throughput Steroidogenesis Assay for OH-Pregnenolone (OHPREG), maximum tolerated concentration (MTC) filtered results only (AID 2283912; active means hit-call score of the fitted dose curve at least 0.9, where 1 is the maximum; inactive means score below 0.9); details: actives raise or lower the signal
How it was run: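 Readout is HPLC-MS/MS quantification of 17alpha-hydroxypregnenolone released by forskolin-stimulated H295R cells over 48 h of chemical exposure, DMSO as baseline.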

[10] = CEETOX_H295R_11DCORT_noMTC: CeeTox H295R High-throughput Steroidogenesis Assay for 11-Deoxycortisol (11DCORT), maximum tolerated concentration (MTC) filtered results only (AID 2283911; active means hit-call score of the fitted dose curve at least 0.9, where 1 is the maximum; inactive means score below 0.9); details: actives raise or lower the signal
How it was run: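 Forskolin-primed (10 uM, 48 h) H295R adrenal cells are dosed for 48 h at 0.1% DMSO; medium 11-deoxycortisol is quantified by LC-MS/MS against a 7-point standard curve, with activity fitted in both directions versus DMSO.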

Measured: AC50

frog Thyroid hormone Receptor alpha (TRa), thra-a (gene 397942), sequence (P15204 whole entry, looked up, the tested form may be a part): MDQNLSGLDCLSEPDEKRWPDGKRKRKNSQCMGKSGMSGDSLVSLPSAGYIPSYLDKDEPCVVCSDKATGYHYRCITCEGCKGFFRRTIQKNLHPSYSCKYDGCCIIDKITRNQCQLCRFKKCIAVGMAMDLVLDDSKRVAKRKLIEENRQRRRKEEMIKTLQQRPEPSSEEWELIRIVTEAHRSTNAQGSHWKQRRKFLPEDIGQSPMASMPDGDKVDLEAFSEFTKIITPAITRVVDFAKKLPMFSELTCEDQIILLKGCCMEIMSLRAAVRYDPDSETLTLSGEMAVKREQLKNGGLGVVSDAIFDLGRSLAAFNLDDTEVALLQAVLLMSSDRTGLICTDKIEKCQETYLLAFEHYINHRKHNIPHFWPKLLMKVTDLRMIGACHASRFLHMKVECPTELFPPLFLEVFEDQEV
zebrafish Thyroid Hormone Receptor beta (TRb), thrb (gene 30607), sequence (Q9PVE4 whole entry, looked up): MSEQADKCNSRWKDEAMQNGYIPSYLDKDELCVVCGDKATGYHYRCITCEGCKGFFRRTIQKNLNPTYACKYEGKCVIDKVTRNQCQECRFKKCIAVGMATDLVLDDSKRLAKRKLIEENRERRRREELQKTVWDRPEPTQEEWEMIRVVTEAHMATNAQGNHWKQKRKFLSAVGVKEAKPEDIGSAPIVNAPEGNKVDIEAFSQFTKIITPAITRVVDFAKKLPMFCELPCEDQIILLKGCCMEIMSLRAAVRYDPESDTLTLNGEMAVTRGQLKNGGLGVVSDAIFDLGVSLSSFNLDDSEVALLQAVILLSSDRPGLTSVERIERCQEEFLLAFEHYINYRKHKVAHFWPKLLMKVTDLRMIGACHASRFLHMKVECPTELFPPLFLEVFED
human Thyroid hormone Receptor beta (TRb), THRB (gene 7068), sequence (P10828 whole entry, looked up): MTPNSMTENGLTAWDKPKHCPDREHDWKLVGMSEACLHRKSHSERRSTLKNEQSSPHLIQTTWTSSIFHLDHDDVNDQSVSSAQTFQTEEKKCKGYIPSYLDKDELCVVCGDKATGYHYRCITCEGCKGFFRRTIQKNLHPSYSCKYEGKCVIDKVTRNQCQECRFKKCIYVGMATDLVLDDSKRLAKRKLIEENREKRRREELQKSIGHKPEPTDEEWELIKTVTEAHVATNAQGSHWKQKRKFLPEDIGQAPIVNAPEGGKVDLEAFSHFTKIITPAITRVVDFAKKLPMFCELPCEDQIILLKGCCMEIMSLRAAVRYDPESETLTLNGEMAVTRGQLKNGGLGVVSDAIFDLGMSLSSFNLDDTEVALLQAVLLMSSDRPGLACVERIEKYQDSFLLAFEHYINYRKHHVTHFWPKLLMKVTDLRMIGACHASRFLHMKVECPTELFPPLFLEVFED
human Thyroid hormone Receptor alpha (TRa), THRA (gene 7067), sequence (P10827 whole entry, looked up, the tested form may be a part): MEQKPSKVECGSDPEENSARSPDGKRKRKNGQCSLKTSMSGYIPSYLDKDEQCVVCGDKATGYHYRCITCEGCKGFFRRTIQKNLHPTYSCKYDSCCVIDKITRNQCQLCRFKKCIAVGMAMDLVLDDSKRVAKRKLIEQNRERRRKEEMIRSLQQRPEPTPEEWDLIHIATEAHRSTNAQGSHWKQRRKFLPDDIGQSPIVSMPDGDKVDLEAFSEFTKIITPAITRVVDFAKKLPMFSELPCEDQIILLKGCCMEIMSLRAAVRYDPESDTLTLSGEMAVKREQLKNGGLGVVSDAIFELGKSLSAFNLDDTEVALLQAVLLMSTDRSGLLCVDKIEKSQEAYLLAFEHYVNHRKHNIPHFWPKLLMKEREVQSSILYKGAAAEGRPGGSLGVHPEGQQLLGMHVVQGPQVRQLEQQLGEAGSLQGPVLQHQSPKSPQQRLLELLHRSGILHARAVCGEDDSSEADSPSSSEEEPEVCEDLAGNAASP

CC12CC1(C)C(=O)N(c1cc(Cl)cc(Cl)c1)C2=O (stereo unspecified)
active: [5] 63.2 µM
inactive: [1] | [2] | [3] | [4] | [5]

COP(=O)(OC)O/C(=C\Cl)c1cc(Cl)c(Cl)cc1Cl
inactive: [1] | [2] | [4] | [5] | [6] | [7]

C=C(C)C(=O)[O][Sn]([CH2]CCC)([CH2]CCC)[CH2]CCC
active: [6] 5.24 µM | [7] 1.25 µM

CC(C)(C)CC(C)(C)c1ccc(O)cc1
inactive: [1] | [2] | [4] | [5] | [6] | [7]

Clc1ccc(C2(Cn3cncn3)CC(Br)CO2)c(Cl)c1 (stereo unspecified)
active: [1] 26.9 µM | [4] 5.44 µM
inactive: [1] | [2] | [8] | [3] | [4] | [5] | [6] | [7]

CC1(C)CCC(Cc2ccc(Cl)cc2)C1(O)Cn1cncn1 (stereo unspecified)
inactive: [1] | [2] | [3] | [5] | [6] | [7]

Oc1c(I)cc(I)cc1I
active: [2] 26.3 µM | [8] 69.1 µM | [3] 26 µM | [4] 26.5 µM and 25.7 µM | [5] 56.1 µM and 16.2 µM
inactive: [1] | [2]

CCC[CH2][Sn]([CH2]CCC)([CH2]CCC)[O]C(=O)c1ccccc1
active: [6] 1.4 µM | [7] 9.05 µM

Cc1ccc2ccccc2c1C
inactive: [6]

O=C1C2(Cl)C3(Cl)C4(Cl)C(Cl)(Cl)C5(Cl)C3(Cl)C1(Cl)C5(Cl)C24Cl (stereo unspecified)
active: [5] 10 µM
not listed: [8] | [9] | [10]
inactive: all other assays above

C[C@]12CC[C@H](O)CC1=CC[C@@H]1[C@@H]2CC[C@]2(C)C(=O)CC[C@@H]12
inactive: [1] | [2] | [5]

O=S(=O)(c1ccc(Cl)cc1)c1ccc(Cl)cc1
active: [5] 19.8 µM | [6] 9.92 µM
not listed: [9] | [10]
inactive: all other assays above

[O-][Cl+2]([O-])O
inactive: [6] | [7]

CC1(C)Cc2cccc(O)c2O1
inactive: [6]

Oc1ccc(-c2ccccc2)cc1
inactive: [1] | [2] | [8] | [3] | [4] | [5]

O=C(O)C(F)(F)C(F)(F)C(F)(F)C(F)(F)C(F)(F)C(F)(F)C(F)(F)C(F)(F)C(F)(F)C(F)(F)F
inactive: [6]

CC(=O)C=C(C)C
inactive: [1] | [2] | [8] | [3] | [4] | [5]

O=C(O)CCC(F)(C(F)(F)F)C(F)(F)F
inactive: [6]

C[C@]12CCC(=O)C[C@@H]1CC[C@@H]1[C@@H]2CC[C@]2(C)[C@@H](O)CC[C@@H]12
active: [5] 0.421 µM
inactive: [1] | [2] | [3] | [4]

C[C@H]1CCCC(=O)CCC/C=C/c2cc(O)cc(O)c2C(=O)O1
active: [7] 83.8 µM
not listed: [2] | [4] | [10]
inactive: all other assays above

CC(C)C1CCC(Cc2ccc(Cl)cc2)C1(O)Cn1cncn1 (stereo unspecified)
active: [8] 42.8 µM | [6] 20 µM | [7] 87.6 µM
not listed: [9] | [10]
inactive: all other assays above

CC(=O)c1cc(C(C)(C)C)cc2c1CCC2(C)C
inactive: [6] | [7]

CC(C)(C)c1cc(O)ccc1O
inactive: [1] | [2] | [3] | [4] | [5]

O=C(Nc1ccc2[nH]ccc2c1)c1cc2cc(F)ccc2n1Cc1cccc(F)c1
inactive: [6] | [7]

O=[N+]([O-])c1ccc(O)c([N+](=O)[O-])c1
inactive: [6] | [7]

CCOP(=S)(OCC)Oc1nc(Cl)c(Cl)cc1Cl
inactive: [6] | [7]

CCCCCCCCSC(=O)Oc1cc(Cl)nnc1-c1ccccc1
inactive: [6] | [7]

O=C(NCO)NCO
inactive: [6] | [7]

CCOP(=S)(OCC)SCSP(=S)(OCC)OCC
inactive: [6] | [7]

c1cc[c]([Hg][c]2ccccc2)cc1
inactive: [6] | [7]
active: [10] 53.6 µM | [9] 27.1 µM

O=C(O)C(F)(F)C(F)(F)C(F)(F)C(F)(F)C(F)(F)C(F)(F)F
inactive: [6] | [7]

O=C/C=C/c1ccccc1
inactive: [6] | [7]

NNC(=S)NN
inactive: [6] | [7]

ClC(Cl)=C(Cl)C(Cl)=C(Cl)Cl
inactive: [10] | [9]

Fc1ccc(C2(Cn3cncn3)OC2c2ccccc2Cl)cc1 (stereo unspecified)
inactive: [6] | [7]

CC(C)(c1ccccc1)c1ccc(O)c(C(C)(C)c2ccccc2)c1
inactive: [6] | [7]
